Source: PubChem BioAssay (ICCB-Longwood Screening Facility, Harvard Medical School)
CapD inh – CapD enzyme inhibition; purified CapD enzyme, fluorescence intensity read-out; stronger effect = lower value; z-score (concentration not given with the values); actives 0.23% (n = 140,000); AID 492967; in the data active = z-score mostly below about -2.9, no sharp cut-off; inactive = mostly above about -1.9
Hits are given with their value; n = inactive. Many of the other results were omitted from the sample, so hits are more common in it than they were.

SMILES | CapD inh
COCCCNc1ccc(C(=O)N2CCC3(CC2)OCCO3)cc1S(=O)(=O)Nc1cc(F)ccc1F | n
Cc1cccn2c(=O)c(/C=C3\SC(=S)N(CC4CCCO4)C3=O)c(NCc3ccccc3)nc12 (configuration not stated) | n
O=C(Cc1ncn[nH]1)NCCc1ccccc1 | -5.8
Cc1cc(/C=C2\NC(=O)NC2=O)c(C)n1-c1ccc(F)c(Cl)c1 | n
CCC(=O)Nc1nonc1-c1ccc(C)cc1 | n
COc1ccc(C2=N/C(=C/c3cccc(OC)c3OC)C(=O)O2)cc1Br | n
CCc1ccc(NC(=O)c2cc(S(=O)(=O)N3CCCCC3)ccc2F)cc1 | n
Cc1ccc(C2CC(=O)C3=C(C2)Nc2ccccc2NC3c2cccnc2)cc1 (configuration not stated) | -4
CS(=O)(=O)OCCN1CCN(S(C)(=O)=O)CC1 | n
CN(Cc1ccccc1)S(=O)(=O)c1ccc(NC(=O)c2nc(S(C)(=O)=O)ncc2Cl)cc1 | n
COC(=O)c1ccc(C(=O)Nc2ccc(S(=O)(=O)Nc3nc(C)cc(C)n3)cc2)cc1 | n
NS(=O)(=O)c1ccc(-n2cccc2C=Nn2cnnc2)cc1 | n
O=C(O)c1cc(Cl)ccc1OCc1ccccc1 | n
Cc1cc(C)c2c(c1)CC(C)(C)c1nc3cc4ccccc4cc3nc1-2 | n
Cc1cccc(NC(=S)NNC(=O)CSCc2cccc3ccccc23)c1 | n
O=C(O)/C=C/C(=O)N1CCN(c2cc(C(F)(F)F)ccn2)CC1 | n
O=C(O)Cn1ncc2c1-c1ccoc1CC2 | n
CC(C)NC(=S)N/N=C/c1ccco1 | -4
O=C1/C(=C/c2cccs2)Cc2ccccc21 | n
Cc1cccc(C)c1N=C(N)N=C(N)N | n
CCCC(=O)Oc1ccc(N(C(=O)CCC)S(=O)(=O)c2ccccc2)cc1 | n
Cc1oc(-c2ccccc2)cc1C(=O)/C=C/N(C)C | n
CCN1C(=O)c2cccc3c(Cl)cc(Cl)c1c23 | n
O=c1c(N2CCCC2)c(Cl)cnn1-c1ccccc1 | n
Cn1cccc1/C=N/n1cnnc1 | -5.5
